For 18 molecules, outcome and AC50 results are on record in PubChem BioAssay (EPA / NIEHS).

Where “and” joins values, the source holds several entries; their conditions need not be identical. Equal values may be shown once. Some structures have more than one record in an assay (separate samples or runs), and their calls can disagree. Calls of active or inactive are those of the source. The calls were made as follows: active = hit-call score of the fitted dose curve at least 0.9, where 1 is the maximum; inactive = score below 0.9.

Experiment [1] is described as follows: ATG_NFI_CIS: Attagene CIS-FACTORIAL HepG2 Assay for human Nuclear Factor I (NFI) (AID 2282989). The conditions noted are these: HepG2 cis-regulatory reporter, NFI response element transcription; actives raise or lower the signal. The essentials:
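HepG2, transient MRTU, 24 h exposure; RNA→cDNA→PCR→FAM label→HpaI→CE fluorescence. Bidirectional fit, DMSO = baseline.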

Experiment [2] deals with Myc proto-oncogene protein (Homo sapiens) (UniProt P01106). Kind of experiment: ATG_Myc_CIS: Attagene CIS-FACTORIAL HepG2 Assay for human Myelocytomatosis (Myc) Proto-Oncogene Transcription Factor (AID 2282990). The conditions noted are these: HepG2, Attagene cis-reporter transcription factor activity; actives raise or lower the signal. The essentials:
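Fluorescence intensity of reporter-specific cDNA fragments, separated by capillary electrophoresis, gives the signal. Transfected HepG2 cells carrying cis-promoter reporter constructs are incubated with compound for 24 h; DMSO serves as baseline.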

Experiment [3] in a line: ATG_NRF2_ARE_CIS: Attagene CIS-FACTORIAL HepG2 Assay for human Nuclear Factor Erythroid 2 Related Factor 2 (NFR2) response to Antioxidant Response Elements (ARE) (AID 2282992).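 As to AC50: reporter mRNA level measured by RT-PCR and capillary electrophoresis fluorescence.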 The conditions noted are these: HepG2 Attagene ARE/NRF2 reporter, transcription factor activity; actives raise or lower the signal. An outline of the steps:
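Fluorescence intensity of reporter-specific cDNA fragments, separated by capillary electrophoresis, reflects mRNA induction in transfected HepG2 cells at 24 h. Activity is fitted bidirectionally, DMSO serving as baseline.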

Experiment [4] is described as follows: ATG_Oct_MLP_CIS: Attagene CIS-FACTORIAL HepG2 Assay for human Octamer-Binding Transcription Factor (Oct) (AID 2282993). The settings on record: HepG2 Attagene cis-factorial Oct reporter, mRNA; actives raise or lower the signal. The essentials: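 Multiplexed cis-reporter assay in human liver HepG2 cells, 24 h incubation. Reporter RNA amplified and labelled, then resolved by capillary electrophoresis; DMSO serves as negative control and baseline.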

Experiment [5] concerns the target Cellular tumor antigen p53 (Homo sapiens) (UniProt P04637). Kind of experiment: ATG_p53_CIS: Attagene CIS-FACTORIAL HepG2 Assay for human p53 Transcription Factor (AID 2282994). The conditions noted are these: HepG2 p53 cis-element reporter, Attagene mRNA; actives raise or lower the signal. The essentials: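 Transiently transfected HepG2 (multiple cis reporter transcription units); exposure 24 h; reporter RNA via RT-PCR, 6-FAM extension, 2 h HpaI digest at 37 C, CE detection; DMSO baseline.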

A short description of experiment [6]: BSK_3C_TissueFactor: BioMAP Diversity Plus: 3C Assay for Tissue Factor Biomarker Activity (AID 2282997). The conditions noted are these: BioMAP 3C HUVEC, tissue factor biomarker readout; actives raise or lower the signal. The essentials: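 Readout: Tissue Factor ELISA. Cells: human primary umbilical vein endothelium. Time: 24 h after dosing. Analysis: bidirectional fit, DMSO baseline.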

Experiment [7] is described as follows: BSK_3C_uPAR: BioMAP Diversity Plus: 3C Assay for Urokinase-type plasminogen activator receptor (uPAR) Biomarker Activity (AID 2282998). The conditions noted are these: BioMAP 3C HUVEC, uPAR biomarker ELISA; actives raise or lower the signal. An outline of the steps:
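Dose primary human umbilical vein endothelial cells, incubate 24 h, measure cell-surface uPAR by ELISA, then fit the signal in both directions against the DMSO negative control.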

Experiment [8] is described as follows: BSK_3C_VCAM1: BioMAP Diversity Plus: 3C Assay for Vascular cell adhesion molecule 1 (VCAM1) Biomarker Activity (AID 2282999). The conditions noted are these: BioMAP 3C HUVEC, VCAM1 ELISA, cytokine-stimulated; actives raise or lower the signal. An outline of the steps: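 HUVEC primary cells, 24 h compound exposure; VCAM-1 by ELISA; gain/loss of signal fitted bidirectionally vs DMSO baseline.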
A general note: ELISA stands for enzyme-linked immunosorbent assay.

Experiment [9] is described as follows: BSK_4H_Eotaxin3: BioMAP Diversity Plus: 4H Assay for Eotaxin 3 Biomarker Activity (AID 2283000).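 As to outcome: CCL26 protein level quantified by ELISA in parallel with SRB cytotoxicity check.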 The conditions noted are these: primary human endothelial cells (HUVEC); actives raise or lower the signal. An outline of the steps:
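HUVEC, 24 h post-dose, ELISA for Eotaxin-3/CCL26. Gain or loss of signal fitted bidirectionally vs DMSO baseline.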

Experiment [10] can be described thus: ATG_NF_kB_CIS: Attagene CIS-FACTORIAL HepG2 Assay for human Nuclear Factor Kappa B (NF-kB) (AID 2282991). The settings on record: HepG2 Attagene cis-factorial NF-kB reporter mRNA; actives raise or lower the signal. The essentials: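 Endpoint from a 52-component multiplexed HepG2 reporter panel: cis-regulated transcription units transiently transfected, 24 h dosing, reporter mRNA quantified by RT-PCR and capillary electrophoresis, scored as increase or decrease against DMSO.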

Chain of Myc proto-oncogene protein (Homo sapiens) (P01106 whole entry, looked up, the tested form may be a part): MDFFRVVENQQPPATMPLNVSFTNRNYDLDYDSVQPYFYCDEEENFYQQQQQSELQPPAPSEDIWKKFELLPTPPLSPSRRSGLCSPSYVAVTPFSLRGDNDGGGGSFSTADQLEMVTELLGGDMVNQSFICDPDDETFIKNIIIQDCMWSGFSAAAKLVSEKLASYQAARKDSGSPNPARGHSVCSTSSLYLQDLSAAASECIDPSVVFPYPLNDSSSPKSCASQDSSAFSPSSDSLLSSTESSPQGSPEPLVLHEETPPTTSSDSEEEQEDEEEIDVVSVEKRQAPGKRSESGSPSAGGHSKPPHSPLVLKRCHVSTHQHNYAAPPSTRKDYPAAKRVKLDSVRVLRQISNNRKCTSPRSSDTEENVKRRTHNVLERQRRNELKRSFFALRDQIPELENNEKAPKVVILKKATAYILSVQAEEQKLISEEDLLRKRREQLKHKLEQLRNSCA
Chain of Cellular tumor antigen p53 (Homo sapiens) (P04637 whole entry, looked up): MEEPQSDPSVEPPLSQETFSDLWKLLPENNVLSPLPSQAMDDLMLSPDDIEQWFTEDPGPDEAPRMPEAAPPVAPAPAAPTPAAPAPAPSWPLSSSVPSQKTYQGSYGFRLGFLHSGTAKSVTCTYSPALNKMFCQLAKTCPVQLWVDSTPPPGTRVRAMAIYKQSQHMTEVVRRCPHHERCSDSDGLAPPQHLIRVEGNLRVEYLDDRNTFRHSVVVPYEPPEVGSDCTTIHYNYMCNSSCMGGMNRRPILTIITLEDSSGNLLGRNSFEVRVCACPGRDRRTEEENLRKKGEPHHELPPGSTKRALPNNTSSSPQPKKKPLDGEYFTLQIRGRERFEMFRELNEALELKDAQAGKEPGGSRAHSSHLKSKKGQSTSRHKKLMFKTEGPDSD

Take `CCCCCCCCC(=O)O`: the molecule was classed as inactive in [1], in experiment [2], in experiment [3], in [4], in experiment [5] and in experiment [6]. Further, the outcome in experiment [7], in experiment [8] and in experiment [9] was inactive.
As for `C[C@@H]1C[C@H]2[C@@H]3CCC4=CC(=O)C=C[C@]4(C)[C@@]3(F)[C@@H](O)C[C@]2(C)[C@@]1(O)C(=O)COP(=O)(O)O`, the call in experiment [1], in experiment [2], in experiment [10], in experiment [3], in experiment [4] and in [5] was inactive. The outcome in experiment [6], in [7], in experiment [8] and in experiment [9] was inactive. Moreover, in experiment [9], the AC50 is 8.66 µM (active).
In the case of `O=[N+]([O-])c1ccc(O)cc1`, the outcome in experiment [1], in [2], in [10], in [3], in [4] and in experiment [5] was inactive. In addition, the result in experiment [6], in [7], in experiment [8] and in experiment [9] was inactive.
In the case of `CC(O)CO` (stereo not drawn), the molecule was called inactive in experiment [1], in experiment [2], in [10], in [3], in [4] and in experiment [5]. Further, the outcome in experiment [6], in [7], in [8] and in experiment [9] was inactive.
For `COCC(C)OCC(C)O` (stereo not drawn), the outcome in [1], in experiment [2], in [10], in [3], in experiment [4] and in experiment [5] was inactive. Besides, the outcome in [6], in experiment [7], in experiment [8] and in [9] was inactive.
On to `O=C(O)Cc1cc(I)c(Oc2cc(I)c(O)c(I)c2)c(I)c1`, for which the AC50 was 47.9 µM (active) and 17.2 µM (active) in experiment [1]; 48.6 µM (active) and 16.8 µM (active) in experiment [2]; 105 µM (active) and 46.1 µM (active) in experiment [10]; 17 µM (active) and 16.9 µM (active) in experiment [3]; 34.8 µM (active) and 33.3 µM (active) in experiment [4]; 24.3 µM (active) in experiment [6]. In addition, the molecule was called inactive in [5], in experiment [7], in experiment [8] and in [9].
Take `COC(=O)CCCCC(=O)OC`: the molecule was classed as inactive in [1], in [2], in [3], in experiment [4], in experiment [5] and in experiment [6]. Besides, the outcome in experiment [7], in [8] and in [9] was inactive.
As for `CN(C)C=O`, the molecule was called inactive in experiment [1], in [2], in experiment [10], in experiment [3], in experiment [4] and in [5]. In addition, the outcome in experiment [6], in experiment [7], in experiment [8] and in [9] was inactive.
Take `CCCOC(=O)c1ccc(O)cc1`: the call in experiment [1], in experiment [2], in experiment [3], in [4], in [5] and in experiment [6] was inactive. Also, the outcome in experiment [7], in experiment [8] and in experiment [9] was inactive. Moreover, the results for the AC50 in experiment [3] and in experiment [4] were 77.7 µM (active) and 168 µM (active), respectively.
`CCN(CC)CCNc1ccc(CNC=O)c2sc3ccc(OC)cc3c(=O)c12`: the half-maximal activity concentration (AC50) in experiment [1] is 843 nM (active); in experiment [2] it was 508 nM (active); in experiment [3], 0.0735 µM (active); in [4], 0.842 µM (active); in [5] it was 0.117 µM (active); in experiment [6], 31.2 µM (active). Besides, the AC50 in experiment [7] is 12.3 µM (active); in experiment [8], 26.8 µM (active); in experiment [9], 29.2 µM (active).
For `CCCCCCCC(=O)O`, the outcome in experiment [1], in [2], in experiment [3], in [4], in experiment [5] and in experiment [6] was inactive. Besides, the result in [7], in experiment [8] and in [9] was inactive.
With `CC(C)(C)CC(C)(C)c1ccc(O)c(-n2nc3ccccc3n2)c1`, the outcome in experiment [1], in [2], in experiment [10], in experiment [5], in experiment [6] and in experiment [7] was inactive. Besides, the outcome in [8] and in experiment [9] was inactive. For the same molecule, the figures for the AC50 in experiment [3] and in experiment [4] were 36.4 µM (active) and 78.5 µM (active), respectively.
Turning to `c1ccc2cc3c(ccc4ccccc43)cc2c1`, the molecule was classed as inactive in experiment [1], in [2], in [4], in [5], in experiment [6] and in experiment [7]. Further, the outcome in experiment [8] was inactive. Further, the AC50 was 1.21 µM (active) and 7.63 µM (active) in experiment [4]; 2.48 µM (active) in experiment [9].
As to `CCCCC(CC)COC(=O)CCCCC(=O)OCC(CC)CCCC` (stereo not drawn), the result in [1], in experiment [2], in experiment [10], in [3], in [4] and in experiment [5] was inactive. The result in experiment [6], in experiment [7], in experiment [8] and in experiment [9] was inactive.
For `CN1CCC[C@H]1c1cccnc1`, the result in experiment [1], in experiment [2], in experiment [3], in [4], in experiment [6] and in [7] was inactive. The result in experiment [8] and in [9] was inactive.
In the case of `Cc1cc(C)c(O)c(C)c1`, the outcome in [1], in experiment [2], in experiment [5], in [6], in experiment [7] and in experiment [8] was inactive. Further, the result in experiment [9] was inactive. Moreover, the figures for the AC50 in [3] and in [4] were 27.7 µM (active) and 100 µM (active), respectively.
With `CCCCCCCCCCCCc1ccccc1S(=O)(=O)O`, the call in [1], in experiment [2], in experiment [10], in [3], in [4] and in experiment [5] was inactive. The result in experiment [6], in experiment [7], in experiment [8] and in [9] was inactive.
Regarding `OC1CCC(C2CCCCC2)CC1` (stereo not drawn), the molecule was called inactive in experiment [1], in [2], in experiment [4], in experiment [5], in [6] and in experiment [7]. The result in [8] and in experiment [9] was inactive. Besides, the AC50 in [3] is 140 µM (active) [middle of 4 runs].

What is called AC50 is the concentration at which the activity in the assay is half-maximal.
